Nine compounds from PubChem BioAssay (EPA / NIEHS) can be followed below.

“And” between values parts separate entries of the source, which are not always exact repeats. Identical values can stand only once. Records with an inconclusive call do not appear. The source made the active and inactive calls. Rule for the calls, unless noted: active = hit-call score of the fitted dose curve at least 0.9, where 1 is the maximum; inactive = score below 0.9.

The nature of test [1]: BSK_BT_PBMCCytotoxicity: PBMC Cytotoxicity Assessment in the BioMAP Diversity Plus: BT Assay (AID 2284225).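 Note: PBMC viability measured by Alamar Blue dye reduction fluorescence.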 The following applies: primary human B cells with PBMC. A digest of the protocol:
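Primary human co-culture of B cells and PBMC, pre-dosed 1 h then activated with SEB and TSST-1. Cytotoxicity is taken from Alamar Blue dye reduction, added for 6 h at the end of a 90 h incubation.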

Read-out in test [2]: Secreted IgG (sIgG), gene 3500
Description: BSK_BT_sIgG: BioMAP Diversity Plus: BT Assay for Secreted IgG (sIgG) Biomarker Activity (AID 2284226). The following applies: primary human B cells with PBMC. A digest of the protocol: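 Human B cell/PBMC co-culture; compound exposure 24 h; sIgG by ELISA; gain-of-signal fit vs DMSO baseline.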

The nature of test [3]: BSK_BT_Bcell_Proliferation: Viability Assessment in the BioMAP Diversity Plus: BT Assay for B cell Proliferation (AID 2284227). The conditions noted are these: primary human B cells with PBMC. The essentials:
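Human B cell/PBMC co-culture; test chemical added; 72 h; TCA fix (10%), 0.1% SRB stain, A560 for total protein as a proliferation read-out; positive-direction fit vs DMSO baseline.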

Read-out in test [4]: Interleukin 6 (IL6), IL6 (gene 3569)
Description: BSK_BT_xIL6: BioMAP Diversity Plus: BT Assay for Interleukin 6 (IL6) Biomarker Activity (AID 2284228). The conditions noted are these: primary human B cells with PBMC. The essentials:
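Secreted IL-6 in the primary human B cell plus PBMC system, measured by Luminex at 24 h post-chemical, DMSO as baseline. Alamar Blue viability: 75,000 cells/well, chemical 1 h before SEB/TSST-1 (20 ng/mL each), 90 h, then 6 h dye.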

Read-out in test [5]: Interleukin 17A (IL17A), IL17A (gene 3605)
Description: BSK_BT_xIL17A: BioMAP Diversity Plus: BT Assay for Interleukin 17A (IL17A) Biomarker Activity (AID 2284229). The conditions noted are these: primary human B cells with PBMC. A digest of the protocol: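 Luminex xMAP quantification of secreted IL-17A after 24 h chemical exposure of a primary human B cell/PBMC co-culture. Signal increases fitted relative to DMSO negative control.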

Read-out in test [6]: Tumor necrosis factor (Homo sapiens) (UniProt P01375)
The test is described as follows: BSK_BT_xTNFa: BioMAP Diversity Plus: BT Assay for Tumor necrosis factor alpha (TNF-alpha) Biomarker Activity (AID 2284230). The following applies: primary human B cells with PBMC. A digest of the protocol:
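Read-out: Luminex xMAP quantitation of secreted TNF-alpha from a B cell/PBMC co-culture 24 h after compound addition. Signal analysed relative to DMSO vehicle, positive fitting direction.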

Read-out in test [7]: Vascular cell adhesion molecule 1 (VCAM1), VCAM1 (gene 7412)
Description: BSK_MyoF_VCAM1: BioMAP Diversity Plus: MyoF Assay for Vascular cell adhesion molecule 1 (VCAM1) Biomarker Activity (AID 2284231). The following applies: primary human lung fibroblasts. The essentials:
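ELISA readout of VCAM-1 on human lung fibroblast cultures 24 hours after dosing, analyzed for signal gain relative to DMSO. Overt cytotoxicity was checked by sulforhodamine B total-protein staining in parallel cultures.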

A short description of test [8]: CCTE_Mundy_HCI_Cortical_NOG_NeuriteLength: CCTE's Neurite Outgrowth Assay in rat cortical cells for Neurite Length, Mundy Lab (AID 2284213). The essentials: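 First, rat primary cortical cells were plated and, 2 h later, given test chemical as a 1/10 dilution. Finally, βIII-tubulin immunostaining enabled automated imaging of neurite length.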
The nature of test [9]: CCTE_Mundy_HCI_Cortical_Synap_Neur_Matur_NeuriteLength: CCTE's Synaptogenesis and Neurite Maturation Assay in rat cortical cells for Neurite Length, Mundy Lab (AID 2284214). The essentials:
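Read-out: high-content imaging of MAP2-labelled neurites, with synaptophysin and Hoechst co-stain, in rat cortical cultures fixed at DIV 12. Activity fitted in positive direction relative to DMSO baseline.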

Test [10] is described as follows: CCTE_Mundy_HCI_Cortical_Synap_Neur_Matur_NeuriteSpotCountPerNeuron: CCTE's Synaptogenesis and Neurite Maturation Assay in rat cortical cells for Neurite Spot Count per Neuron Count, Mundy Lab (AID 2284215). A digest of the protocol:
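High-content imaging counts synaptophysin puncta along MAP2-labelled neurites per neuron after chemical exposure of rat cortical cells from DIV 7 to termination at DIV 12 (AraC added DIV 5). Loss of signal relative to DMSO.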

Test [11] can be described thus: TAMU_PeakParms_SingleDonor1434_Chronotropy: Texas A&M University (TAMU) 1.5-hr Human Induced Pluripotent Stem Cell (iPSC)-derived Cardiomyocytes Calcium (Ca+2) Flux Assay for Cardiotoxicity: Chronotropy (changes in peak frequency) (AID 2284217). The conditions noted are these: actives raise or lower the signal. A digest of the protocol:
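Beat rate, as mean Ca2+-flux peak frequency, was read from donor 1434 iPSC cardiomyocytes 90 min after exposure to 0.2–100 uM test chemical (0.5% DMSO). Wells that stopped beating were excluded; EC05 from bidirectional DMSO-referenced fitting.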

The nature of test [12]: CCTE_Mundy_HCI_Cortical_Synap_Neur_Matur_SynapseCount: CCTE's Synaptogenesis and Neurite Maturation Assay in rat cortical cells for Synapse Count, Mundy Lab (AID 2284218). A digest of the protocol: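 Read-out: synapse number per neuron, automated high-content imaging of fixed cells immunostained for MAP2 and synaptophysin plus Hoechst nuclei. Rat primary cortical cultures, AraC at DIV 5, chemical dosing DIV 7–12. Positive-direction fit relative to DMSO.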

Test [13] in a line: CCTE_Mundy_HCI_hN2_NOG_NeuriteCount: CCTE's Neurite Outgrowth Assay in human hN2 cells for Neurite Count, Mundy Lab (AID 2284219; active = hit-call score of the fitted dose curve at least 0.9, where 1 is the maximum). A digest of the protocol:
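In this morphology assay, hNP1-derived neurons received test chemical 2 h post-plating and were fixed two days later in warm paraformaldehyde/sucrose containing Hoechst 33342. Neurites, labelled by rabbit anti-βIII-tubulin (1:800) and Alexa Fluor-488 (1:500), were counted automatically.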

A short description of test [14]: CCTE_Mundy_HCI_Cortical_Synap_Neur_Matur_CellBodySpotCount: CCTE's Synaptogenesis and Neurite Maturation Assay in rat cortical cells for Cell Body Spot Count, Mundy Lab (AID 2284223). The essentials:
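High-content imaging counts synaptophysin puncta on neuronal cell bodies per neuron after MAP2/synaptophysin immunostaining. Rat primary cortical cells, glia arrested with AraC at DIV 5, were exposed DIV 7–12; signal decrease measured against DMSO.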

Test [15] can be described thus: CCTE_Mundy_HCI_hNP1_Pro_ResponderAvgInten: CCTE's Proliferation Assay in human neuroprogenitor cells, Mundy Lab (AID 2284224; active = hit-call score of the fitted dose curve at least 0.9, where 1 is the maximum;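 note: human neural progenitor cells hNP1 derived from WA09 embryonic stem cells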). The essentials:
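Proliferation was scored as BrdU labelling intensity in human neural progenitors derived from WA09 embryonic cells, measured 26.25 hours after chemical dosing. Activity was fitted relative to DMSO.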

Test [16] is described as follows: TAMU_HCS_1.5hr_SingleDonor1434_Cytotoxicity: Cytotoxicity Assessment using High-content Screening (HCS) Fluorescent Imaging for the Texas A&M University (TAMU) 1.5-hr Human Induced Pluripotent Stem Cell (iPSC)-derived Cardiotoxicity Assay (AID 2284234; active = hit-call score of the fitted dose curve at least 0.9, where 1 is the maximum). The essentials:
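Nuclear counts from Hoechst 33342 imaging define cytotoxicity here, with EC10 (10% cell-count loss relative to DMSO) as point of departure. iPSC cardiomyocytes received 0.2-100 uM test chemical in 0.5% DMSO for 1.5 h at 37 C.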

Test [17] is described as follows: TAMU_PeakParms_SingleDonor1434_QT: Texas A&M University (TAMU) 1.5-hr Human Induced Pluripotent Stem Cell (iPSC)-derived Cardiomyocytes Calcium (Ca+2) Flux Assay for Cardiotoxicity: QT (decay-rise ratio) (AID 2284235; active = hit-call score of the fitted dose curve at least 0.9, where 1 is the maximum). The essentials:
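Decay/rise ratio of calcium-flux fluorescence scored after 90 min exposure (37C) of donor 1434 iPSC cardiomyocytes to 0.2–100 uM (0.5% DMSO). Beat-cessation and severe-notch points removed; POD is EC05, a 5% rise over DMSO.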

The nature of test [18]: CCTE_Mundy_HCI_Cortical_NOG_NeuronCount: CCTE's Neurite Outgrowth Assay in rat cortical cells for Neuron Count, Mundy Lab (AID 2284236; active = hit-call score of the fitted dose curve at least 0.9, where 1 is the maximum;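 note: neurons counted by imaging betaIII-tubulin and Hoechst stained cortical cells; cells exposed to compound for about 48 hours before fixation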). A digest of the protocol:
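Read-out: neuron number by high-content imaging of betaIII-tubulin (Alexa Fluor-488) and Hoechst-labelled rat primary cortical cells.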

Tumor necrosis factor (Homo sapiens), sequence (P01375 whole entry, looked up): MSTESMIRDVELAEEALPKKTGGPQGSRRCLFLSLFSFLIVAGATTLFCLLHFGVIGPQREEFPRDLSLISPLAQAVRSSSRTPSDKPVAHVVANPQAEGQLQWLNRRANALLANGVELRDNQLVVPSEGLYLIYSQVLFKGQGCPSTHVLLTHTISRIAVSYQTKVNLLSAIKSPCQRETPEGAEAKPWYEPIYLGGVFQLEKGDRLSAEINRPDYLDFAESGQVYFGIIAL

With `FC(F)(I)C(F)(F)C(F)(F)C(F)(F)I`, the AC50 – broadly, the concentration at which the activity in the assay is half-maximal – in test [1] is 49.7 µM (active) and 47.7 µM (active) and 47.2 µM (active); in test [2] it was 45.7 µM (active) and 46.4 µM (active) and 56.3 µM (active); in test [3], 52.2 µM (active) and 54.9 µM (active) and 48.7 µM (active); in [4] it was 46.3 µM (active) and 55.2 µM (active) and 45.9 µM (active); in test [5], 42.1 µM (active) and 50.4 µM (active) and 39.2 µM (active); in test [6] it was 48.3 µM (active) and 46.1 µM (active) and 46 µM (active). Also, the AC50 in test [7] is 52.7 µM (active) and 45.4 µM (active) and 45.5 µM (active).

Take `OC[C@@H](O)[C@@H](O)[C@H](O)[C@@H](O)CO`: the compound was classed as inactive in [8], in test [9], in test [10], in test [11], in test [12] and in test [13]. In addition, the compound was called inactive in test [14], in test [15], in [16], in test [17] and in [18].

As to `O=C(O)C(F)(OC(F)(F)C(F)(OC(F)(F)C(F)(OC(F)(F)C(F)(F)C(F)(F)F)C(F)(F)F)C(F)(F)F)C(F)(F)F` (configuration not stated), the outcome in test [1], in [2], in test [3], in [4], in [5] and in [6] was inactive. The outcome in test [7] was inactive.

`FC(F)(F)C(F)(F)C(F)(F)C(F)(F)C(F)(F)C(F)(F)CCS`: the outcome in test [1], in [2], in test [3], in test [4], in [5] and in test [6] was inactive. Besides, in test [7], the result was inactive.

Consider `NC(=O)C(F)(F)C(F)(F)C(F)(F)C(F)(F)F`, for which the outcome in test [1], in [2], in test [3], in test [4], in test [5] and in test [6] was inactive. In test [7], the result was inactive.

`C=C(C)C(=O)OCC(F)(F)C(F)(F)C(F)(F)C(F)(F)C(F)(F)C(F)(F)C(F)(F)F`: the outcome in test [1], in [2], in test [3], in [4], in [5] and in [6] was inactive. For the same compound, the outcome in test [7] was inactive.

In the case of `C=CC(F)(F)C(F)(F)C(F)(F)C(F)(F)C(F)(F)C(F)(F)C(F)(F)C(F)(F)F`, the result in test [1], in test [2], in [3], in test [4], in test [5] and in test [6] was inactive. Further, in [7], the result was inactive.

For `O=C(O)C(F)(F)C(F)(F)C(F)F`, the outcome in [1], in test [2], in test [3], in test [4], in test [5] and in [6] was inactive. In test [7], the outcome was inactive.

Take `O=C(O)C=C(C(F)(F)F)C(F)(F)F`: the result in [1], in test [4] and in [5] was inactive. For the same compound, the half-maximal activity concentration (AC50) in [2] is 46 µM (active) and 43.1 µM (active); in [3] it was 30 µM (active); in [6], 30 µM (active) and 34.9 µM (active); in test [7] it was 21.8 µM (active) and 16.2 µM (active).
